Assay outcomes deposited in PubChem by NMMLSC.
RGS8-Gao = RGS8-Galphao binding modulators, primary screen, biochemical, multiplexed bead flow cytometry. Guanine nucleotide-binding protein G(o) subunit alpha (Homo sapiens), P09471. actives lie on both sides. response (percent of control binding), % at 10 µM. 220,000 compounds, 0.34% hits. AID 1423, 2008; in the data active means response below about 60% or above about 140%; inactive means in between;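 further: Galphao activated as the GDP aluminium fluoride complex binding bead-coupled RGS8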
Target sequence (P09471 whole entry, looked up): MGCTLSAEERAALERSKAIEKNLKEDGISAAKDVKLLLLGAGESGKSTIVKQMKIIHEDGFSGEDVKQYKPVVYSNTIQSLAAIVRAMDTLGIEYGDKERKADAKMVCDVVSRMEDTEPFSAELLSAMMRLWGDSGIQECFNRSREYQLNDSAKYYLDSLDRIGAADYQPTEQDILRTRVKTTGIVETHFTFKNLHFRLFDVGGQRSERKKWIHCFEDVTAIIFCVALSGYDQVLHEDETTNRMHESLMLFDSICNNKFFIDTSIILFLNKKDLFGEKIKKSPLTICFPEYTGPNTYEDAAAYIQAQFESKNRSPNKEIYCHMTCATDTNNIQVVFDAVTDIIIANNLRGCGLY
RGS4-Gao reg = modulators of RGS4 binding to Galphao, primary screen, biochemical, multiplexed bead flow cytometry | Guanine nucleotide-binding protein G(o) subunit alpha (Homo sapiens), P09471 | actives lie on both sides | binding response (% of control), % at 10 µM | 220,000 compounds, 0.33% hits | AID 1415, 2008; in the data active means binding response below about 49% or above about 150%; inactive means in between;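 further: fluorescent Galphao activated with aluminum fluoride binding bead-coupled RGS4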
Avidin fluor = green autofluorescence of compounds with avidin beads – biophysical, 488/530 nm, flow cytometry, artefact control, profiling panel | fluorescence (KMESF) at 10 µM | 220,000 compounds, 0.38% hits | AID 1775, 2009 | compound fluorescence 488/530 nm; active compounds read high; in the data active means fluorescence above about 47
RGS7-Gao = RGS7-Galphao binding modulators, primary screen, biochemical, multiplexed bead flow cytometry | Guanine nucleotide-binding protein G(o) subunit alpha (Homo sapiens), P09471 | actives lie on both sides | binding response (% of control), % at 10 µM | 220,000 compounds, 0.35% hits | AID 1439, 2008; in the data active means binding response below about 49% or above about 150%; inconclusive means no clear call, values can overlap the other calls; inactive means in between;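 further: fluorescent Galphao held in activated GDP-AlF4 state binding bead-coupled RGS7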
GSH fluor = compound fluorescence on glutathione beads, profiling panel, artefact control, biophysical, 488/530 nm, flow cytometry | GSH beads flow cytometry, compound fluorescence 488/530 nm; active compounds read high | fluorescence (KMESF) at 10 µM | 190,000 compounds, 0.25% hits; in the data active means fluorescence above about 89;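 further: glutathione beads carrying GST-tagged Bcl family fusion proteins plus one bare bead set; values are compound well signal with DMSO vehicle wells as background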
RGS16-Gao = modulators of RGS16 binding to Galphao, primary screen, biochemical, human proteins, multiplexed bead flow cytometry. Regulator of G-protein signaling 16 (Homo sapiens) + Guanine nucleotide-binding protein …. bead-based flow cytometry RGS16-Galphao binding, fluorescence; actives lie on both sides. binding response (% of control), % at 10 µM. 220,000 compounds, 0.38% hits;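 further: Galphao activated by GDP with aluminum fluoride before binding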
Target sequence (O15492 whole entry, looked up): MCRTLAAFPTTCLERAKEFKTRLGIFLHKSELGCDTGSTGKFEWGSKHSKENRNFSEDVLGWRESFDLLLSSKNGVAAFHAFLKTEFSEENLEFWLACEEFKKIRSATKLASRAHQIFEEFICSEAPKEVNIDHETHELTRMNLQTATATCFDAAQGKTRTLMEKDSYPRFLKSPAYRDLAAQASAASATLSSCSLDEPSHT
Target sequence (P09471 whole entry, looked up): as the sequence (P09471 whole entry, looked up) above
RGS-Gao = modulators of RGS–Galpha-o binding, primary screen, biochemical, multiplexed beads, flow cytometry, RGS4/7/8/16/19 | shares compounds with RGS16-Gao | multiplexed bead flow cytometry | RGS4–Galpha-o binding response, % at 10 µM | 1,600 compounds, 99% hits | AID 1504, 2009;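 further: fluorescently labeled Galpha-o bound to GDP with aluminium fluoride binding biotinylated RGS beads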
Biotin-avidin = disruption of biotin probe capture by avidin, counter-screen for RGS protein interaction modulators, biochemical, flow cytometry, bead-based. streptavidin beads, fluorescein-biotin binding. 1,700 tested, under 10 active. inhibition, % at 10 µM. shares compounds with RGS16-Gao;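 active means inhibition above 50%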;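 further: median green fluorescence of gated singlet beads compared with DMSO control wells; 0% = DMSO wells and 100% = complete loss of bead fluorescence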
RGS8-Gao single = RGS8-Galphao binding modulators, confirmation, biochemical, multiplexed bead flow cytometry, single concentration | 1,700 compounds, 3% hits | bead-based flow cytometry RGS8-Galphao binding, fluorescence; actives lie on both sides | binding response (% of control), % at 10 µM | shares compounds with RGS16-Gao | AID 1836, 2009; in the data active means binding response below about 72% or above about 130%; inactive means in between;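 further: Galphao activated as GDP AlF4 complex before binding bead RGS8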
RGS7-Gao single = RGS7-Galphao binding modulators, confirmation, biochemical, multiplexed bead flow cytometry, single concentration; shares compounds with RGS16-Gao; bead-based flow cytometry RGS7-Galphao binding; actives lie on both sides; response (percent of control binding), % at 10 µM; 1,700 compounds, 7.8% hits; AID 1837, 2009; in the data active means response below about 75% or above about 130%; inactive means in between;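 further: fluorescent Galphao activated with GDP and aluminum fluoride binding bead-coupled RGS7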
RGS16-Gao conf = modulators of RGS16-Galphao protein binding, confirmation, biochemical, single concentration, multiplexed bead flow cytometry. shares compounds with RGS16-Gao. AID 1838, 2009. 1,700 compounds, 4% hits. response (% of control binding), % at 10 µM. bead-based flow cytometry; actives lie on both sides; in the data active means response below about 74% or above about 130%; inactive means in between;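 further: Galphao activated as the GDP aluminium fluoride complex binding bead-coupled RGS16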
RGS4-Gao confirm = modulators of RGS4-Galphao protein binding, confirmation, biochemical, single concentration, multiplexed bead flow cytometry; binding response (% of control), % at 10 µM; shares compounds with RGS16-Gao; actives lie on both sides; 1,700 compounds, 4% hits; in the data active means binding response below about 74% or above about 130%; inactive means in between
RGS19-Gao single = regulators of RGS19-Galphao binding, confirmation, biochemical, single point, multiplexed bead flow cytometry; shares compounds with RGS16-Gao; bead-based flow cytometry RGS19-Galphao binding; actives lie on both sides; response (percent of control binding), % at 10 µM; 1,700 compounds, 5% hits; AID 1841, 2009; in the data active means response below about 50% or above about 160%; inactive means in between;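 further: 100% = no compound control and 0% = blank background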
* marks the source's active call; other numbers are inactive results; ? = inconclusive; . = no result shown; [ ] = remark or other dose. Hits are enriched below; roughly 1.2% of the tested compounds scored in any of these assays. Unless noted, how the calls were made is not given here.

SMILES	RGS8-Gao	RGS4-Gao reg	Avidin fluor	RGS7-Gao	GSH fluor	RGS16-Gao	Biotin-avidin	RGS8-Gao single	RGS7-Gao single	RGS16-Gao conf	RGS4-Gao confirm	RGS19-Gao single	others
CN1C(=O)/C(=C/c2ccccc2OCc2cccc(F)c2)N(C)C1=S	.	.	.	.	36	.	2	100	99	101	99	97
Cc1cc(=O)[nH]c(SCn2nnc3ccccc3c2=O)n1	36*	36*	12	30*	24	34	-2	100	97	96	96	103
O=C(CN1C(=O)S/C(=C\C=C\c2ccccc2)C1=O)N1CCOCC1	104	104	7	?	.	104	.	.	.	.	.	.
COc1ccc(C(CCNCc2ccc(OC(C)C)cc2)C(C)C)cc1 (centres undefined)	8.9*	-9.6*	-2	?	.	-5.3*	0	102	90	94	94	77
COc1ccc2c(=O)c3c(=O)n(-c4ccccc4)c(-c4ccc(C)cc4)nc3oc2c1	97	96	5	?	.	99	.	.	.	.	.	.
CN(CC(=O)N1CCN(c2cccc(Cl)c2)CC1)S(=O)(=O)c1cccs1	131	177*[activator]	.	144	32	178*[activator]	-2	101	97	100	99	99
Cc1cc(=O)oc2cc(Oc3ccc([N+](=O)[O-])cc3[N+](=O)[O-])ccc12	75	93	8	91	9	25*	1	104	103	109	103	123	RGS-Gao=93*
COc1ccc(NC(=O)NCCCN2CCN(c3cc(C)ccc3C)CC2)cc1	103	105	6	100	17	101	.	.	.	.	.	.
Cc1ccc(-n2c(Cn3c(C)nc4ccccc43)n[nH]c2=S)cc1	65	86	1	84	6	-1.4*	0	96	101	90	99	101	RGS-Gao=86*
CCn1c(SCC(=O)OCc2ccccc2)nc2c1c(=O)n(C)c(=O)n2C	100	100	11	99	42	96	.	.	.	.	.	.
Cc1[nH]c2ccccc2c1/C=N/NC(=S)NCc1ccccc1	106	159*[activator]	34	?	17	159	1	110	226*[activator]	146*[activator]	165*[activator]	294*[activator]
CCOC(=O)c1sc(-c2cccc(C(F)(F)F)c2)nc1O	75	97	7	?	.	96	0	100	94	100	98	90
CC1=CC(C)(C)N=C(NC#N)N1	60	42*	-2	44*	46	77	0	99	93	97	97	102
O=C(NCc1cccnc1)c1nn2cccnc2c1Cl	103	99	8	99	10	101	.	.	.	.	.	.
COc1ccccc1NC(=O)Cn1nnc(-c2ccccc2NC(=O)c2ccco2)n1	.	.	.	.	10	.	-1	103	103	103	105	101
Cc1nc2ccc(NC(=O)N(C)c3ccccc3)cc2s1	102	101	3	102	17	105	.	.	.	.	.	.
CCCCn1c(/N=C/c2ccc(N(C)C)cc2)nc2ccccc21	100	98	6	104	23	105	.	.	.	.	.	.
O=C(Nc1ccccc1Cl)C1CC(=O)n2c(nc3ccccc32)N1 (centres undefined)	98	93	10	92	22	100	.	.	.	.	.	.
CC(=O)c1ccc(N2CCN(C(=O)c3ccc(Cn4c(=S)[nH]c5ccc(N6CCOCC6)cc5c4=O)cc3)CC2)cc1	106	102	26	104	9	110	.	.	.	.	.	.
COc1ccc(NC(=O)Cn2nnc(-c3ccccc3NC(=O)c3ccco3)n2)cc1	103	106	35	105	14	103	.	.	.	.	.	.
CC(=O)c1sc(Nc2nc3cc4c(cc3s2)OCO4)nc1C	95	98	11	95	9	95	.	.	.	.	.	.
Cn1c2ccccc2c2c(C(=O)N3CCN(c4ccccn4)CC3)cn(C3CCCC3)c(=O)c21	102	103	9	103	13	107	.	.	.	.	.	.
CCn1c(SCC(=O)Nc2nc3ccc(C)cc3s2)nc2c(c1=O)SC(C)C2 (centres undefined)	101	112	117*	158*[activator]	24	109	.	.	.	.	.	.	RGS-Gao=112*
CC(C)CCN1CCN(Cc2nc3c(s2)CCCC3)CC1CCO (centres undefined)	38*	40*	2	27*	13	30	-1	115	110	117	103	105
NC(=O)CSc1nnc(-c2ccco2)n1N	.	.	.	.	38	.	0	101	98	97	98	101
Cc1ccsc1/C=N/n1c(-c2cc(-c3ccccc3)n[nH]2)n[nH]c1=S	101	100	9	?	.	102	.	.	.	.	.	.
O=C(COC(=O)/C=C/c1ccco1)NCc1ccc2c(c1)OCO2	100	102	11	?	9	99	.	.	.	.	.	.
